In the library only some 4.1% were active in any assay of this set; here they are far more common.
HEK293 cAMP ctrl = counter-screen for TSHR agonists: cAMP increase in parental HEK293; parental HEK293 CNG cAMP sensor, membrane potential fluorescence; Potency, µM (top dose mostly 57.1 µM), for the others: at the top dose activation, hits mostly activators; 2.5% of 73,000 active; also: potency is read from the fitted curve at half-maximal effect; % of control where 0% means no effect; nearly all actives have a fitted effect of over 55% in size
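Parental HEK 293 cells stably expressing a modified CNG channel (no TSHR) report cAMP rise as membrane depolarization. Membrane potential dye with 100 uM RO 20-1724 was loaded for 60 min at room temperature, then compound added for 30 min; fluorescence read at 590 nm.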
GBA activity = alters purified human glucocerebrosidase activity; Potency, µM; 1.1% of 48,000 active; purified enzyme, resorufin glucoside fluorescence (screen aimed at inhibitors), 20 min; in the data active = potency below about 15 µM; inconclusive = mostly about 16 µM to 33 µM;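 also: potency is read from the fitted curve at half-maximal effect; the screen sought inhibitors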
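Wild-type enzyme at 0.2 nM final in 50mM citric acid/KH2PO4, 10mM sodium taurocholate, 0.01% tween-20, pH 5.9, with resorufin beta-D-glucopyranoside at 30 uM final. Compounds titrated, 20 min at RT, red fluorescence read; AC50 from titration.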
Bst PK mod = alters activity of Bacillus stearothermophilus pyruvate kinase; purified pyruvate kinase, luminescence ATP production; ribose 5-phosphate activator present at AC10; Potency, µM; 1.2% of 51,000 active; AID 361; in the data active = potency below about 11 µM; inconclusive = mostly about 12 µM to 25 µM;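 the screen sought inhibitors and activators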;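 also: potency is read from the fitted curve at half-maximal effect; scaled between full activation by ribose 5 phosphate and full inhibition by luteolin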
USP2a inhib = blocks human ubiquitin-specific protease USP2a; O75604; USP2a enzymatic assay, qHTS inhibition; Potency, µM (titrated, usually from 38.3 µM), without a hit: top-dose activity change, negative = inhibition, actives largely listed as inhibitors; 0.1% of 60,000 active; also: potency is read from the fitted curve at half-maximal effect; nearly all actives have a fitted effect of over 60% in size
Target sequence (O75604 whole entry, looked up): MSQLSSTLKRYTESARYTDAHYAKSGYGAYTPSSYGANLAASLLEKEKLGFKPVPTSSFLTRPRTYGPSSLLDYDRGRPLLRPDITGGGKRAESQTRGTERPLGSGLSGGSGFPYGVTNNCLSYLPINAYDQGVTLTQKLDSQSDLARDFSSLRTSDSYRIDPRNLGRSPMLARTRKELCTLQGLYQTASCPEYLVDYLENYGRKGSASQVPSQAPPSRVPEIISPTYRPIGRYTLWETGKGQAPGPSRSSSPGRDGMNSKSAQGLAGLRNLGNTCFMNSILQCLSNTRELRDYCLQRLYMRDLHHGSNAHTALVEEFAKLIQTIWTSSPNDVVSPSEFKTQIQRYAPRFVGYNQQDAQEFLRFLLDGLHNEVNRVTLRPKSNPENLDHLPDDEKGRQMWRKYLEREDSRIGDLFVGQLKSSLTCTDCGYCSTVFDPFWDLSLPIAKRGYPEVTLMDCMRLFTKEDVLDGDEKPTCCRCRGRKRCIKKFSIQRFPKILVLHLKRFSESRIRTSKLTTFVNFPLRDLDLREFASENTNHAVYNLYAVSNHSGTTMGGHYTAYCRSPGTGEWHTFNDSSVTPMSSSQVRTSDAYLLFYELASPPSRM
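USP2 core (20nM final) preincubated 30 min RT with compound, then Ub-PLA2 20nM and NBD C6-HPC 20uM final added; buffer 20mM Tris-HCl pH 8.0, 2mM CaCl2. Fluorescence Ex 460/Em 535 read at 0 and 2.5 h; normalized to NEM.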
Ub-GFP proteasome = inhibits proteasome, raising ubiquitin-GFP reporter fluorescence; Potency, µM (top dose mostly 45.9 µM), for the others: at the highest dose activation (GFP accumulation), usual class: activators; 67,000 tested, under 10 active; Ubiquitin-GFP reporter cells, proteasome inhibition, GFP fluorescence; response scale: untreated = 0%, 10 µM MG-132 = 100%; active = well fitted activation curve with a large enough effect, not every such curve was filed as active; inconclusive = small, poorly fitted or top-dose-only effect, or another doubt; inactive = no such curve, though single readings can be large or run the other way; also: potency is read from the fitted curve at half-maximal effect
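Reporter cells (U2OS, ubiquitin-G76V-GFP fusion) are plated overnight, then treated 4 hr at 37 °C with compound titrations from 46 uM down to 2.9 nM. Activity is scaled against untreated cells and 10 uM MG-132.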
TSHR agonist = agonists of human thyroid stimulating hormone receptor. P16473. HEK293-CNG-TSHR cells (CNG channel as cAMP sensor), membrane potential dye, cAMP. Potency, µM (doses to about 57.1 µM), for the others: at the highest dose activation, actives largely listed as activators. 0.48% of 73,000 active. AID 926; active = well fitted activation curve with a large enough effect in the main read-out, with a control signal flat, not every such curve was filed as active; inconclusive = small, poorly fitted or top-dose-only effect, or a change in a side signal; inactive = no such curve, though single readings can be large or run the other way; % of control where 0% means no effect;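 also: the control signal comes from parental cells without the receptor; potency is read from the fitted curve at half-maximal effect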
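HEK 293 cells stably expressing TSHR and a modified CNG channel, with CNG-only parental cells as counterscreen, were preloaded 60 min at room temperature with membrane potential dye containing 100 uM RO 20-1724. Compound exposure was 30 min, and depolarization was read as fluorescence at 590 nm.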
parental cAMP = raises cAMP in parental HEK293 cells lacking TSH receptor. parental HEK293 CNG biosensor, cAMP membrane potential fluorescence. AID 953. 150 tested, under 10 active. shares compounds with TSHR agonist. activity change, negative = inhibition, % at 32.9 µM
Active calls of the source: *; [ ] = another dose, or the depositor's remark. Unless noted, calls follow the shape of the dose curve; as a rule, active = well fitted curve in the direction sought with a large enough effect; inconclusive = small, poorly fitted or top-dose-only effect, or another doubt; inactive = no such curve, though single readings can be large; an effect the other way counts as inactive or inconclusive.

For COc1ccc(-c2nc3cnc(OC)nc3n(CCc3ccccc3)c2=O)cc1 the results were HEK293 cAMP ctrl inconclusive, USP2a inhib 85.4%, Ub-GFP proteasome -8.0% and TSHR agonist inconclusive.
Oc1ccccc1-c1cc(C(F)(F)C(F)F)nc(-c2ccccc2)n1 was read as HEK293 cAMP ctrl inconclusive, Bst PK mod >57, USP2a inhib -3.2%, Ub-GFP proteasome -1.7%, TSHR agonist inconclusive and parental cAMP 3.4.
O=C(c1cc(-c2cccs2)on1)N1CCCc2ccccc21 was read as HEK293 cAMP ctrl inconclusive, Ub-GFP proteasome 5.7%, TSHR agonist inconclusive and parental cAMP inconclusive.
For O=C1Oc2ccccc2C(=O)/C1=C\N1C(=O)N/C(=C\c2ccccc2O)C1=O the results were HEK293 cAMP ctrl 0.5%[11.4 µM], Ub-GFP proteasome -7.7%[9.17 µM] and TSHR agonist 5.0%[11.4 µM].
Screening CC1(C)CC(=O)C2=C(C1)OC(N)=C(C#N)C2CCc1ccccc1 (centres undefined) returned HEK293 cAMP ctrl 27.6%, Bst PK mod >57, Ub-GFP proteasome -4.1%, TSHR agonist 20µM* and parental cAMP 14.3.
Screening O=C(c1ccc(COc2c(F)c(F)c(F)c(F)c2F)o1)N1CCOCC1 returned HEK293 cAMP ctrl 19.7%, GBA activity >76.9, Bst PK mod >57, USP2a inhib 6.9% and Ub-GFP proteasome 11.0%.
`CC(C)(C)c1ccc(OCC(=O)O)c(Cl)c1` gave HEK293 cAMP ctrl 11.1%[11.4 µM], Ub-GFP proteasome -7.8%[9.17 µM] and TSHR agonist 5.6%[11.4 µM].
`O=C(Nc1cccc(F)c1)N1CCCC2(CCN(C(=O)c3cccc(F)c3)CC2)C1` gave HEK293 cAMP ctrl inconclusive, USP2a inhib 23.2%, Ub-GFP proteasome -1.9% and TSHR agonist inconclusive.
CO[C@@H]1/C=C\O[C@@]2(C)Oc3c(C)c(O)c4c(c3C2=O)C(=N[C@H]2CC[C@H](O)O[C@@H]2C)C=C(NC(=O)/C(C)=C\C(=O)[C@@H]2C[C@@H]2[C@@H](O)[C@H](C)[C@@H](O)[C@H](C)[C@H](OC(C)=O)[C@@H]1C)C4=O was read as HEK293 cAMP ctrl 10.1%[11.4 µM], Ub-GFP proteasome -1.0%[9.17 µM] and TSHR agonist -5.8%[11.4 µM].
Screening COc1cc(NC(=O)CN2CCN(S(=O)(=O)c3ccc(C(C)C)cc3)CC2)cc(OC)c1 returned HEK293 cAMP ctrl 26.8%, GBA activity 15.3*, Bst PK mod >57, USP2a inhib 18.9% and Ub-GFP proteasome -9.7%.
Screening NS(=O)(=O)c1ccc(CCNC(=O)NC2(C(F)(F)F)Oc3ccccc3O2)cc1 returned HEK293 cAMP ctrl 7.2%, GBA activity 13.6*, Bst PK mod >57, USP2a inhib 7.1%, Ub-GFP proteasome 1.5% and TSHR agonist -4.2%.
Screening CCCC12CN(C(=O)c3ccc(OC)cc3)CC(C)(CN(C(=O)c3ccc(OC)cc3)C1)C2=O returned HEK293 cAMP ctrl 20.4%, GBA activity >76.9, Bst PK mod >57, USP2a inhib 26.0%, Ub-GFP proteasome 5.9% and TSHR agonist 27.2%.
For COc1cc(OC)cc(C(=O)N2c3ccc(F)cc3CCC2C)c1 (centres undefined) the results were HEK293 cAMP ctrl 30.0%, GBA activity >76.9, Bst PK mod >57, USP2a inhib -5.2%, Ub-GFP proteasome -0.8%, TSHR agonist 12.6µM* and parental cAMP 12.3.
`O=C(O)c1cc(-c2ccco2)nc2ccccc12` gave HEK293 cAMP ctrl 7.0%, GBA activity >76.9, Bst PK mod >57, USP2a inhib -4.7%, Ub-GFP proteasome -3.9% and TSHR agonist 3.7%.
For CC#C[C@@]1(O)CC[C@@H]2[C@@H]3CCC4=CC(=O)CCC4=C3[C@@H](c3ccc(N(C)C)cc3)C[C@]21C the results were HEK293 cAMP ctrl -4.7%, Ub-GFP proteasome 6.8% and TSHR agonist -17.8%.
`COc1cc(NC(=O)c2cc(-n3cnnc3)ccc2Cl)cc(OC)c1` gave HEK293 cAMP ctrl 6.1%, GBA activity >76.9, USP2a inhib 28.2%, Ub-GFP proteasome 6.0% and parental cAMP -1.3[25.6 µM].
Screening Cc1ccccc1-c1cc(Nc2ccc(F)cc2)ncn1 returned HEK293 cAMP ctrl 12.5%, USP2a inhib 1.6%, Ub-GFP proteasome -6.6% and TSHR agonist -10.4%.
Cc1cccc(CNc2cc(-c3ccccc3C)ncn2)c1 was read as HEK293 cAMP ctrl inconclusive, USP2a inhib -4.1%, Ub-GFP proteasome -6.6% and TSHR agonist inconclusive.
CCN(CC)CC#CCOC(=O)[C@@](O)(c1ccccc1)C1CCCCC1 was read as HEK293 cAMP ctrl 18.0%[25.6 µM], USP2a inhib 6.4%[17.1 µM], Ub-GFP proteasome 4.3%[20.5 µM] and TSHR agonist -2.9%[25.6 µM].
CC(C)CO/N=C1/[C@H]2O[C@@H]2[C@@H](O)[C@H]2[C@H]1CCn1c(=O)n(C)c(=O)n12 was read as HEK293 cAMP ctrl 1.0%[11.4 µM] and TSHR agonist -1.5%[11.4 µM].
`CCOc1ccc2nc(NC(=O)CSc3nnnn3C3CCCCC3)sc2c1` gave HEK293 cAMP ctrl 22.9%, GBA activity >76.9, Bst PK mod >57, USP2a inhib 37.1%, Ub-GFP proteasome 1.1% and TSHR agonist 17.2%.

Screening data deposited in PubChem BioAssay by National Center for Advancing Translational Sciences (NCATS).
